40 compounds from PubChem BioAssay AID1611 (NINDS Approved Drug Screening Program, 2009) can be followed below.

The structures appear in SMILES notation.

The nature of this experiment: HSE-luciferase reporter activators – cell-based (AID 1611). Particulars: human cells, HSE-luciferase heat shock reporter; stronger effect = higher value. On the technique in general: A reporter such as luciferase makes a cellular process visible.
Consider `NCCCC(N)CC(=O)NCC1NC(=O)C(CO)NC(=O)C(N)CNC(=O)C(C2CCN=C(N)N2)NC(=O)/C(=C/NC(N)=O)NC1=O` (stereo not given), for which the fold change was determined as 0.59.
Take `CN(C)CCC(c1ccccc1)c1ccccn1` (stereo not given): the fold change turned out to be 1.7.
As to `Nc1ccc(S(=O)(=O)Nc2ccccn2)cc1`, the fold change is 0.76.
In the case of `CCn1cc(C(=O)O)c(=O)c2cc(F)c(N3CCNCC3)cc21`, the fold change came out at 1.06.
In the case of `c1ccc2[nH]c(-c3cscn3)nc2c1` it was 0.81; in that of `O=C(O)C1=CCNCC1`, 1.18; in that of `CCN(CC)CCOC(=O)C(c1ccccc1)c1ccccc1`, 1.24.
As for `CC[C@H]1OC(=O)[C@H](C)[C@@H](O[C@H]2C[C@@](C)(OC)[C@@H](O)[C@H](C)O2)[C@H](C)[C@@H](O[C@@H]2O[C@H](C)C[C@H](N(C)C)[C@H]2O)[C@](C)(O)C[C@@H](C)CN(C)[C@H](C)[C@@H](O)[C@]1(C)O`, the figure is 293.
As for `CN1CCC(=C2c3ccccc3CC(=O)c3sccc32)CC1`, the fold change came out at 1.41.
As for `Cc1cc(C)nc(NS(=O)(=O)c2ccc(N)cc2)n1`, the figure is 1.02.
In the case of `CC(C)[N+]1(C)C2CC[C@@H]1CC(OC(=O)C(CO)c1ccccc1)C2` (stereo not given in full), the fold change was 0.91.
As for `CCN(CCCCOC(=O)c1ccc(OC)c(OC)c1)C(C)Cc1ccc(OC)cc1` (stereo not given), the figure is 1.27.
For the compound `CCN(CC)C(C)CN1c2ccccc2Sc2ccccc21` (stereo not given), the fold change was determined as 1.55.
For the compound `COc1ccc(C[C@H](N)C(=O)N[C@@H]2[C@@H](CO)OC(n3cnc4c(N(C)C)ncnc43)[C@@H]2O)cc1` (stereo not given in full), the fold change was found to be 1.26.
As for `CC(=O)Nc1ccccc1`, the figure is 0.93.
`CN[C@@H]1[C@H](O)[C@H](NC)[C@H]2O[C@@]3(O)C(=O)C[C@@H](C)O[C@H]3O[C@@H]2[C@H]1O`: the fold change worked out at 1.27.
As for `COC(=O)C(N)CS` (stereo not given), the figure is 0.85; as for `NCC(O)CC(=O)O` (stereo not given), 0.94.
Turning to `Cc1ccccc1N1C(=O)c2cc(S(N)(=O)=O)c(Cl)cc2NC1C` (stereo not given), the fold change is 0.83.
As for `N[C@@H](CCC(=O)N[C@@H](CS)C(=O)NCC(=O)O)C(=O)O`, the fold change stood at 1.11.
As for `CCC(=O)c1ccc2c(c1)N(CC(C)N(C)C)c1ccccc1S2` (stereo not given), the figure is 0.88; as for `C=C[C@H]1CN2CC[C@H]1C[C@@H]2[C@H](O)c1ccnc2ccc(OC)cc12`, 1.63.
As for `Nc1ccc(S(=O)(=O)Nc2ccnn2-c2ccccc2)cc1`, the figure is 0.94; as for `O=C(O)CCC(=O)c1ccc(-c2ccccc2)cc1`, 1.02; as for `N[C@@H]1CONC1=O`, 1.23.
On to `NC(=O)c1ccc[n+]([C@@H]2O[C@H](COP(=O)([O-])OP(=O)(O)OC[C@H]3O[C@@H](n4cnc5c(N)ncnc54)[C@H](O)[C@@H]3O)[C@@H](O)[C@H]2O)c1`, for which the fold change came to 1.11.
As to `Cn1c(=O)[nH]c2ncn(C)c2c1=O`, the fold change was determined as 1.88.
In the case of `c1coc(CNc2ncnc3nc[nH]c23)c1` it was 1.22.
As for `Cc1nnc(NS(=O)(=O)c2ccc(N)cc2)s1`, the figure is 0.85; as for `CCCCc1oc2ccccc2c1C(=O)c1cc(I)c(OCCN(CC)CC)c(I)c1`, 0.84; as for `CC1(C)O[C@@H]2CC3C4C[C@H](F)C5=CC(=O)CC[C@]5(C)C4[C@@H](O)C[C@]3(C)[C@]2(C(=O)CO)O1` (stereo not given in full), 1.35.
As for `CC(=O)[C@H]1CCC2C3CC=C4C[C@@H](O)CC[C@]4(C)C3CC[C@@]21C` (stereo not given in full), the fold change worked out at 0.92.
As for `C[N+]1(C)C2CC[C@H]1CC(OC(=O)C(O)c1ccccc1)C2` (stereo not given in full), the figure is 1.16; as for `Cn1nnnc1SCC1=C(C(=O)O)N2C(=O)C(NC(=O)C(O)c3ccccc3)C2SC1` (stereo not given), 1.15.
Take `C#C[C@]1(OC(C)=O)CCC2C3CCC4=CC(=O)CC[C@@H]4C3CC[C@@]21C` (stereo not given in full): the fold change worked out at 0.92.
On to `CCN1CCN(C(=O)NC(C(=O)NC2C(=O)N3C(C(=O)O)=C(CSc4nnnn4C)CSC23)c2ccc(O)cc2)C(=O)C1=O` (stereo not given), for which the fold change is 0.74.
In the case of `C[C@@H]1O[C@@H](O[C@H]2[C@H](Oc3cc(O)c4c(c3)O[C@H](c3ccc(O)cc3)CC4=O)O[C@H](CO)[C@@H](O)[C@@H]2O)[C@H](O)[C@H](O)[C@H]1O` it was 1.36.
As to `Cc1cc(C(C)(C)C)cc(C)c1CC1=NCCN1`, the fold change stood at 1.28.
Regarding `COc1ccc(CCN2CCC(Nc3nc4ccccc4n3Cc3ccc(F)cc3)CC2)cc1`, the fold change is 1.64.
As for `CCCCCCCCCCCCCCCC(=O)OC/C=C(C)/C=C/C=C(C)/C=C/C1=C(C)CCCC1(C)C`, the figure is 1.08.
